CYP2C9 activ = activators of human CYP2C9; activation factor at 5 µM; 96,000 compounds, 1.4% hits; P11712; AID 1024; recombinant CYP2C9, luciferin-H conversion, luminescence; active compounds read high; factor 1 = untreated enzyme, 0 = blocked;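 active = activation factor of 2 or more for CYP2C9 at a 5 µM dose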;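 also: 0 = sulfaphenazole-blocked wells and 1 = vehicle-only wells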
CYP2C9 inhib = inhibitors of human CYP2C9. CYP2C9 Supersomes, luciferin-H conversion, luminescence. inhibition, % at 5 µM. AID 777. P11712. 96,000 compounds, 20% hits;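 active = blocking of liver enzyme CYP2C9 beyond about 50% at 5 µM, limit read from the data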
CYP2C19 inh = inhibitors of human CYP2C19 | AID 778 | CYP2C19 Supersomes, luciferin-H EGE luminescence, 30 min | 96,000 compounds, 21% hits | P33261 | inhibition, % at 5 µM;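 active = CYP2C19 inhibition above a set limit at 5 µM in the primary screen, cut at about 50% in these data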;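 also: plate controls were negative control wells for no effect and 2.5 mM tranylcypromine positive control for full effect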
CYP2C19 act = activators of human cytochrome P450 2C19. P33261. recombinant CYP2C19, luciferin-H EGE luminescence; active compounds read high; 0 = fully inhibited enzyme, 1 = untreated enzyme. activation factor at 5 µM. 96,000 tested, under 10 active;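 active = activation factor of at least 2 at 5 µM in the primary screen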;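 also: 0 = wells with 2.5 mM tranylcypromine and 1 = vehicle-only wells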
Cav32 inh = human Cav3.2 channel inhibition, primary screen. O95180. Cav3.2-expressing cells, Fluo-4 calcium fluorescence FDSS; active compounds read low. B-score at 10 µM. 100,000 compounds, 4% hits;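 active = single-dose well whose peak fluorescence ratio is a statistical outlier from its plate by either plate-standardised score or position-corrected B-score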
Target sequence (O95180 whole entry, looked up): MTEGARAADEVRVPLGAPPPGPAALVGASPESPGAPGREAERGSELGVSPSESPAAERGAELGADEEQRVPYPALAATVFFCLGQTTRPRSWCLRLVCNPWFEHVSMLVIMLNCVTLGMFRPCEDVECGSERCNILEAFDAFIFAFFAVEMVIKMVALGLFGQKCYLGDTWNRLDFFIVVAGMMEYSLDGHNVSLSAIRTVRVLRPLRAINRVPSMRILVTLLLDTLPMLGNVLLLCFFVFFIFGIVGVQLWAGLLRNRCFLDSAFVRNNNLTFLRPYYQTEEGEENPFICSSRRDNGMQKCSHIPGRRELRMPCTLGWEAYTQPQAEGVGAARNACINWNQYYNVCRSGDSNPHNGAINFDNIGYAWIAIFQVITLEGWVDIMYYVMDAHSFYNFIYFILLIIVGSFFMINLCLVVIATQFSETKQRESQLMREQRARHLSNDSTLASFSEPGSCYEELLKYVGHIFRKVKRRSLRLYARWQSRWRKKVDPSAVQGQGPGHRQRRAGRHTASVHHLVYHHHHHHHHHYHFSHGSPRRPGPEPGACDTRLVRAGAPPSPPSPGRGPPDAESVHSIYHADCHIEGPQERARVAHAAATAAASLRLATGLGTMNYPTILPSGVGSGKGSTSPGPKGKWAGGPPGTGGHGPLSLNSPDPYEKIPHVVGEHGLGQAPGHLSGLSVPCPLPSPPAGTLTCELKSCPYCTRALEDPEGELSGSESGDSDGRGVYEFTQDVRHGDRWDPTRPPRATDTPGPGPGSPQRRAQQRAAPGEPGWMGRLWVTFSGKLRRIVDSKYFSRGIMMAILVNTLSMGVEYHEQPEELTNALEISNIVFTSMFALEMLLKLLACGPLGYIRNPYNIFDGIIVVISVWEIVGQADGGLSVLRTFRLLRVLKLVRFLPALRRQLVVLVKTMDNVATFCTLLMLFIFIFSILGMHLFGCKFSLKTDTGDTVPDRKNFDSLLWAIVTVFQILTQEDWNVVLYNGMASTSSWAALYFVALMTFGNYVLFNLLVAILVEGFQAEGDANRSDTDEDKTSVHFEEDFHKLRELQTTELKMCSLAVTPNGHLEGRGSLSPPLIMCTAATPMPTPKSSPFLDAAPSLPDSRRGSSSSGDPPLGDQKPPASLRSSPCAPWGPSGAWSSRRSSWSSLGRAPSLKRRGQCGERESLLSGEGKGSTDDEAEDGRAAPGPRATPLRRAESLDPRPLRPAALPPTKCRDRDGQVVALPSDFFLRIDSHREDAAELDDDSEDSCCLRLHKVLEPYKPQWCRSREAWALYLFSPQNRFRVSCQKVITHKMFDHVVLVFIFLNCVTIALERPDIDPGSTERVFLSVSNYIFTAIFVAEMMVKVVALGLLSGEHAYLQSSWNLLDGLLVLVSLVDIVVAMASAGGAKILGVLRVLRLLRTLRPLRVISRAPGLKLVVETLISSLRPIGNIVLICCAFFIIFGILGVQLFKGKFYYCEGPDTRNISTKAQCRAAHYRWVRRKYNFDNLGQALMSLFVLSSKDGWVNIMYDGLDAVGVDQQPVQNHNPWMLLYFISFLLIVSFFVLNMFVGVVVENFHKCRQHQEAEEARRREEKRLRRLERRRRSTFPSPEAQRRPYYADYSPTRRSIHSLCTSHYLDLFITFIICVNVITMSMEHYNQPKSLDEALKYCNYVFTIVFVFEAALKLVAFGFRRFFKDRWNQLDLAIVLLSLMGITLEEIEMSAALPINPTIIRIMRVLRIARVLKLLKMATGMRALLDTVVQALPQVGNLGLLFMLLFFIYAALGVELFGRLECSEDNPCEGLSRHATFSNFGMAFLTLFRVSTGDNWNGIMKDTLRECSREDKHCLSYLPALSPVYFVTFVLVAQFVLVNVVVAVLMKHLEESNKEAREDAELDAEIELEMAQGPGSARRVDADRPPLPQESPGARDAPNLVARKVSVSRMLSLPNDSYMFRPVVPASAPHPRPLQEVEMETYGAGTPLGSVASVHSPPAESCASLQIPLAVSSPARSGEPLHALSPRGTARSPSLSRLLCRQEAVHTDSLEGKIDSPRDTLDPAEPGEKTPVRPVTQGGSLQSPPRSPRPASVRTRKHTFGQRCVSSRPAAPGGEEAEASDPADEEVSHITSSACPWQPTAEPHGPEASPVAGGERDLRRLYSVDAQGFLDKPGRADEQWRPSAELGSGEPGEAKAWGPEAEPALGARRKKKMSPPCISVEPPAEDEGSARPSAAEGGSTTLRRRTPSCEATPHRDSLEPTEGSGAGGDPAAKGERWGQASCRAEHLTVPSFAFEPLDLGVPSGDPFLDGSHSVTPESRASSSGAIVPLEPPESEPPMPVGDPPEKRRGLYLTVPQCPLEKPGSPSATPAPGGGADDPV
Pyk2 oligo antag = antagonists of human Pyk2 oligomerization; Q14289; Q293 cells, Pyk2 FERM NanoBiT luminescence; active compounds read low; z-score (the deposit names both 25 µM and 10 µM); 99,000 compounds, 0.83% hits;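 active = Z-score of -3 or lower, scaled per plate to the spread of control and sample wells; inactive = z-score above -3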;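 also: negative z-score means lost luminescence so less FERM oligomerization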
An asterisk follows results filed as active; x = no result shown. A selection: hits, their analogues and other compounds. The true share with any hit is near 27%.

SMILES	CYP2C9 activ	CYP2C9 inhib	CYP2C19 inh	CYP2C19 act	Cav32 inh	Pyk2 oligo antag
CCOc1ccc(-c2nnc(SCc3nnc(-c4ccccc4)o3)n2-c2ccccc2F)cc1	0.9	6.0	3.9	1	-0.178	0.54
CS(=O)(=O)N(CC(=O)N1CCCCCC1)Cc1ccc(Cl)cc1	0.6	36.3	93.4*	0.1	0.118	0.19
CC1(C)CC(=O)C=C(Nc2cc(-c3ccccc3)[nH]n2)C1	0.5	53.2*	14.0	0.9	0.956	-1.49
N#CCCN1CCN(S(=O)(=O)c2ccc(S(=O)(=O)N3CCOCC3)cc2)CC1	1	-1.4	-13.6	1.1	0.389	x
N#Cc1c(NCCO)nc(NCc2ccccc2)c2c1CCN(Cc1ccccc1)C2	0.1	94.3*	25.7	0.7	-3.64*	x
CN(Cc1ccccc1)C(=O)COC(=O)c1cc(-c2ccc(Cl)s2)nc2ccccc12	0.1	87.8*	56.3*	0.4	-1.95	-0.18
O=c1cc(O)nc2n1CCCS2	1	-4.8	-7.8	1.1	0.736	-0.03
COc1ccc(CNC(=S)N/N=C/c2ccc(OC)c(OC)c2)cc1	0.4	62.8*	4.9	1	x	0.58
Cc1ccccc1C(=O)Oc1ccc(Br)cc1C(=S)N1CCCC1	0.6	41.2	52.0*	0.5	-2.33	-1.51
Cc1[nH]n(CCC#N)c(=O)c1CC(=O)N1CCN(c2ccccc2)CC1	1.3	-25.9	-13.5	1.1	-0.609	-1.03
O=C1CN(C(=O)CN2CCOCC2)C(c2ccccc2)c2cc(Br)ccc2N1 (configuration not stated)	0.3	68.0*	64.8*	0.4	2.95	x
COc1ccc(-n2c(SCC(=O)Nc3nccs3)nc3c(c2=O)SC(C)C3)cc1 (configuration not stated)	0.8	24.7	-14.4	1.1	1.35	x
CCOC(=O)c1cc(-c2ccncc2)nc2c1c(C)nn2C	0.5	50.4*	96.2*	0	0.801	1.14
COc1ccc(C(C)=O)cc1CSCCC#N	1	3.4	7.6	0.9	0.804	-0.22
NC(=O)NOCc1ncc(C(F)(F)F)cc1Cl	1	-0.9	2.6	1	0.0762	0.72
Cc1ccc(N2C(=O)C(Cl)=C(NCc3ccccc3)C2=O)c(C)c1	0.5	53.1*	51.4*	0.5	-2.41	-0.88
O=C(NCCc1c[nH]c2ccccc12)c1ccc(S(=O)(=O)NCc2ccco2)cc1	0.2	83.5*	83.5*	0.2	-0.801	0.61
CCOC(=O)N1CCN(C(=O)c2cn(-c3ccc(C)c(C)c3)c(=O)c3ccccc23)CC1	0.4	63.9*	23.5	0.8	1.45	0.26
Cc1cccc2cc(COC(=O)C3CCCCC3)c(=O)[nH]c12	1	-2.5	9.9	0.9	0.698	0
COc1ccccc1NS(=O)(=O)c1cccc(NC(=O)c2nc3nc(C)cc(C)n3n2)c1	1	2.5	8.3	0.9	2.21	0.81
Cc1nc(N[C@@H](Cc2ccccc2)C(=O)O)c2oc3ccccc3c2n1	0.9	10.0	19.0	0.8	x	0.61
O=C(Nc1ccc(F)cc1)c1cccc(NC(=O)C2C3CC4OC(=O)C2C4C3)c1 (configuration not stated)	1	2.9	-8.2	1.1	0.13	-0.38
O=C(Cn1cnc2c(nnn2-c2cccc(Cl)c2)c1=O)N1CCOCC1	1	-0.6	-11.8	1.1	0.11	x
O=C(CSc1cn(Cc2ccccc2)c2ccccc12)Nc1nccs1	0	98.7*	95.9*	0	-4.35*	x
O=C(O)CCC(=O)NCC1OCCc2ccccc21 (configuration not stated)	1.2	-23.6	-17.8	1.2	1.1	0.23
SMILES	CYP2C9 activ	CYP2C9 inhib	CYP2C19 inh	CYP2C19 act	Cav32 inh	Pyk2 oligo antag
CCOC(=O)c1sc(NC(=O)/C=C/c2cnn(CC)c2C)c(C(=O)OCC)c1C	0.7	31.2	9.3	0.9	0.073	-1.64
Cc1ccc(NC(=O)CSc2nnc(-c3cnccn3)n2Cc2ccco2)cc1	0.5	47.9	26.7	0.7	0.0112	-0.81
Cc1ccc(Nc2nc(CSc3nnnn3-c3ccccc3)cs2)cc1	1.7	-68.1	35.3	0.6	-3.97*	-0.26
COc1ccc2c(c1)O[C@@H](c1cccc(C(F)(F)F)c1)[C@H](OC(=O)N[C@H]1CCCc3ccccc31)C2=O	x	x	x	x	-0.644	x
Brc1ccccc1-c1nnc2sc(-c3ccc4c(c3)OCCO4)nn12	0	96.5*	74.4*	0.3	-3.98	-0.06
O=C(NCCCn1ccnc1)c1cc(C2CC2)on1	0.4	58.9*	85.1*	0.1	0.801	x
Cc1ccc(C(NC(N)=O)c2ccccc2)cc1 (configuration not stated)	0.4	62.7*	97.0*	0	0.0221	0.21
Cc1cc(-c2cc(-c3ccc(Cl)cc3)on2)nc(NC2CCCC2)n1	x	x	x	x	0.0237	x
O=C(Nc1ccccc1)C1=C[C@@H](c2ccc(Br)cc2)C[C@@H](OCCCCO)O1	x	x	x	x	-1.66	x
c1ccc(-c2nc(NCc3cccnc3)c3oc4ccccc4c3n2)cc1	0.4	57.7*	35.3	0.6	-0.161	-2.99
COc1cccc(NC(=O)CSc2nncn2N)c1	1	-3.2	5.7	0.9	-0.0299	0.03
CCOc1cc(NC(=S)NCCCN2CCOCC2)c(OCC)cc1NC(=O)CC(C)C	0.9	6.3	31.4	0.7	-0.0558	0.9
CCOC(=O)c1cnc2sc3c(n2c1=O)CCCC3	1.2	-23.5	7.9	0.9	0.853	1.28
O=C(Nc1ccc(Cl)cc1)Nc1ccccc1C(=O)NCc1ccco1	0.5	53.1*	5.7	0.9	-0.0614	-1.34
CO/N=C(/CS(=O)c1ccc(Br)cc1)c1ccc(OC)cc1 (configuration not stated)	0.1	87.6*	100.0*	0	0.85	-0.07
O=C(Nc1ccc(Oc2ccccc2)cc1)c1cnc2n(c1=O)CCS2	0.9	5.3	0.9	1	x	x
Cc1ccc(C(=O)C(C)OC(=O)c2n[nH]c(=O)c3ccccc23)cc1 (configuration not stated)	0.2	84.4*	67.5*	0.3	-0.0765	0.55
CCOCCCNC(=O)c1ccc(CS(=O)(=O)Cc2ccccc2F)o1	1	0.2	12.4	0.9	0.323	0.3
Nn1cc(-c2ccccc2)nc1SCC(=O)NCCN1C(=O)CSC1=O	0.8	16.4	60.0*	0.4	0.516	1.07
Cc1ccc(S(=O)(=O)N2CCCC2C(=O)O)cc1 (configuration not stated)	1.2	-22.0	-5.8	1.1	0.0255	-0.06
CCCC(CCC)C(=O)Nc1ccncc1	0.2	78.8*	90.6*	0.1	0.337	-0.37
COc1ccccc1NS(=O)(=O)c1cccc(C(=O)NN)c1	1.2	-19.1	97.3*	0	0.316	0.31
Cc1ccc(NC(=O)CS(=O)CC(=O)NCC2CCCO2)cc1 (configuration not stated)	0.9	10.9	1.7	1	0.632	0.9
Nc1c(NCc2ccccc2F)c(=O)[nH]c(=O)n1Cc1ccccc1	0.3	74.8*	63.0*	0.4	-0.667	-0.39
CCC(C)(C)NC(=O)C(OC(=O)c1ccco1)c1ccccc1OC (configuration not stated)	0.6	38.5	64.1*	0.4	-0.755	0.77
CCCOc1cc(CC(=O)NCc2ccco2)ccc1OC	0.4	62.9*	70.8*	0.3	1.72	1.9
